Laboratory results taken from PubChem BioAssay (NCATS).
Records with an inconclusive call do not appear. Active and inactive are the calls of the source. The call rests on the fitted dose curve; in most records, active means well fitted cell-killing curve with a large enough effect; inconclusive means small, poorly fitted or top-dose-only effect, or effect the other way; inactive means flat fitted curve, though single readings scatter.

How the values were obtained:
Experiment in all cases: Primary qHTS to identify gynecologic anti-cancer compounds using libraries of approved drugs and bioactive compounds (AID 1345084); further: nearly all actives have a fitted effect of over 55% in size
C33A = conditions: Gynecologic cancer cell panel viability, ATPlite luminescence, 48 h; series mostly up to 57.5 µM
How it was run: (§1)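 Cells, 1,000 per well, plated 16 h, then exposed 48 h at 37 C to compounds. Viability by ATPlite luminescence after 15 min at room temperature.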

CAOV3 = conditions: Gynecologic cancer cell panel viability, ATPlite luminescence, 48 h; series mostly up to 57.5 µM
How it was run: as §1

CASKI = conditions: Gynecologic cancer cell panel viability, ATPlite luminescence, 48 h; series mostly up to 57.5 µM
How it was run: as §1

Es-2 = conditions: Gynecologic cancer cell panel viability, ATPlite luminescence, 48 h; series mostly up to 57.5 µM
How it was run: as §1

HeLa = conditions: Gynecologic cancer cell panel viability, ATPlite luminescence, 48 h; series mostly up to 57.5 µM
How it was run: as §1

Hek293T = conditions: Gynecologic cancer cell panel viability, ATPlite luminescence, 48 h, control line for the selectivity index; series mostly up to 57.5 µM
How it was run: as §1
On the % scale 0 is the no-effect control and ±100 the full control effect; potency means the concentration at half of the fitted maximal effect.

C=C1C[C@]23C[C@H]1[C@@H](O)C[C@H]2[C@@]12C=C[C@H](O)[C@@](C)(C(=O)O1)[C@H]2[C@@H]3C(=O)O
inactive: Potency (C33A) | Potency (CAOV3) | Potency (CASKI) | Potency (Es-2) | Potency (HeLa) | Potency (Hek293T)

CC(C)=CCC/C(C)=C/CCC1(C)Oc2c(c(O)cc3c2CN(C(CCC(=O)O)C(=O)O)C3=O)CC1O (configuration not stated)
inactive: Potency (C33A) | Potency (CAOV3) | Potency (CASKI) | Potency (Es-2) | Potency (HeLa) | Potency (Hek293T)

CCCCc1ccc(C(=O)Nc2cc(-c3ccc(Cl)cc3)nn2-c2ccc(Cl)cc2)cc1
inactive: Potency (C33A) | Potency (CAOV3) | Potency (CASKI) | Potency (Es-2) | Potency (HeLa) | Potency (Hek293T)

COc1ccc(CNC(=O)c2cc(-c3cncc(C)c3)ncc2-c2nccs2)nc1OC
inactive: Potency (C33A) | Potency (CAOV3) | Potency (CASKI) | Potency (Es-2) | Potency (HeLa) | Potency (Hek293T)

C=C(C)C1Cc2cc(C(=O)OC3OC(CO)C(O)C(O)C3O)ccc2O1 (configuration not stated)
inactive: Potency (C33A) | Potency (CAOV3) | Potency (CASKI) | Potency (Es-2) | Potency (HeLa) | Potency (Hek293T)

CCOCc1nc2c(N)nc3ccccc3c2n1CC(C)(C)O
inactive: Potency (C33A) | Potency (CAOV3) | Potency (CASKI) | Potency (Es-2) | Potency (HeLa) | Potency (Hek293T)

O=C(C(c1ccccc1)c1ccccc1)N1CCN(CC(O)COc2cccc3ncccc23)CC1 (configuration not stated)
inactive: Potency (C33A) | Potency (CAOV3) | Potency (CASKI) | Potency (Es-2) | Potency (HeLa) | Potency (Hek293T)

CC(=O)O[C@@H]1c2c3c(cc(O)c2C(=O)O[C@@H]1C)O[C@@]1(C)[C@@H](O)C[C@H]2C(C)(C)C(=O)C=C[C@]2(C)[C@@H]1C3
inactive: Potency (C33A) | Potency (CAOV3) | Potency (CASKI) | Potency (Es-2) | Potency (HeLa) | Potency (Hek293T)

CC(=O)OC[C@H]1O[C@H](O[C@]2(CO)O[C@H](CO)[C@@H](OC(=O)/C=C/c3ccccc3)[C@@H]2O)[C@H](O)[C@@H](O)[C@@H]1O
inactive: Potency (C33A) | Potency (CAOV3) | Potency (CASKI) | Potency (Es-2) | Potency (HeLa) | Potency (Hek293T)

COc1ccc(Cl)c(Nc2nc3ccccc3nc2NS(=O)(=O)c2cccc(NC(=O)C(C)(C)N)c2)c1
inactive: Potency (C33A) | Potency (CAOV3) | Potency (CASKI) | Potency (Es-2) | Potency (HeLa) | Potency (Hek293T)

CC1(C)C2CC=C(COC3OC(COC4OCC(O)(CO)C4O)C(O)C(O)C3O)C1C2 (configuration not stated)
inactive: Potency (C33A) | Potency (CAOV3) | Potency (CASKI) | Potency (Es-2) | Potency (HeLa) | Potency (Hek293T)

CC(=O)O[C@H]1C[C@@]2(C)[C@@H](CC[C@H]3[C@@]4(C)C=CC(=O)[C@@H](C)[C@@H]4[C@H](O)C(=O)[C@@]32C)/C1=C(/CCC=C(C)C)C(=O)O
inactive: Potency (C33A) | Potency (CAOV3) | Potency (CASKI) | Potency (Es-2) | Potency (HeLa) | Potency (Hek293T)

C[C@@H]1C(=O)OC[C@H]2C(C(=O)O)=C[C@@H]3CC(C)(C)C[C@]312
inactive: Potency (C33A) | Potency (CAOV3) | Potency (CASKI) | Potency (Es-2) | Potency (HeLa) | Potency (Hek293T)

CC(C)c1ccc2c(c1)C(=O)CC1[C@@](C)(C(=O)O)CCC[C@]21C (some centres not stated)
inactive: Potency (C33A) | Potency (CAOV3) | Potency (CASKI) | Potency (Es-2) | Potency (HeLa) | Potency (Hek293T)

CC(=O)O[C@H]1CC[C@@]2(C)C(CC[C@@H](C)[C@]23Cc2c(O)cc4c(c2O3)CN([C@@H](CCC(=O)O)C(=O)O)C4=O)C1(C)C (some centres not stated)
inactive: Potency (C33A) | Potency (CAOV3) | Potency (CASKI) | Potency (Es-2) | Potency (HeLa) | Potency (Hek293T)

CC1(C)CC[C@]2(C(=O)OC3OC(CO)C(O)C(O)C3O)CC[C@]3(C)C(=CCC4[C@@]5(C)CC[C@H](OC6OC(C(=O)O)C(O)C(OC7OC(CO)C(O)C(O)C7O)C6O)C(C)(C)C5CC[C@]43C)C2C1 (some centres not stated)
inactive: activity change, negative = cytotoxicity (C33A) 0.815% [at 11.6 µM] | activity change, negative = cytotoxicity (CAOV3) -9.9% [at 11.6 µM] | activity change, negative = cytotoxicity (CASKI) 5.34% [at 11.6 µM] | activity change, negative = cytotoxicity (Es-2) -1.41% [at 11.6 µM] | activity change, negative = cytotoxicity (HeLa) 2% [at 11.6 µM] | activity change, negative = cytotoxicity (Hek293T) 0.993% [at 11.6 µM]

COC(=O)C[C@H]1C(C)(C)[C@H](OC(C)=O)C2CC3=C4CC(=O)O[C@@H](c5ccoc5)[C@]4(C)CCC3[C@@]1(C)C2=O (some centres not stated)
inactive: Potency (C33A) | Potency (CAOV3) | Potency (CASKI) | Potency (Es-2) | Potency (HeLa) | Potency (Hek293T)

C=C1C(O)C(O)C2(CC3C(C)=CCC4C(C)(CO)CCCC34C)OC2C1O (configuration not stated)
inactive: Potency (C33A) | Potency (CAOV3) | Potency (CASKI) | Potency (Es-2) | Potency (HeLa) | Potency (Hek293T)

O=C(O)Cc1ccc2oc(-c3ccc(NC(=O)/C=C/c4ccc(Br)cc4)c(F)c3)nc2c1
inactive: Potency (C33A) | Potency (CAOV3) | Potency (CASKI) | Potency (Es-2) | Potency (HeLa) | Potency (Hek293T)

CC(C)C(N)C(=O)OCCOCn1cnc2c(=O)[nH]c(N)nc21 (configuration not stated)
inactive: Potency (C33A) | Potency (CAOV3) | Potency (CASKI) | Potency (Es-2) | Potency (HeLa) | Potency (Hek293T)

C[C@H]1CC[C@@H]2N(C1)C[C@@H]1[C@H]([C@@H](O)[C@H](O)[C@]3(O)[C@H]1C[C@@]14OC5(O)[C@@H](C[C@@H](O)[C@@H]31)[C@]4(C)CC[C@@H]5O)[C@]2(C)O
inactive: Potency (C33A) | Potency (CAOV3) | Potency (CASKI) | Potency (Es-2) | Potency (HeLa) | Potency (Hek293T)

CC1C(=O)CC2C3CCC(C(=O)O)C12CC3(C)CO (configuration not stated)
inactive: Potency (C33A) | Potency (CAOV3) | Potency (CASKI) | Potency (Es-2) | Potency (HeLa) | Potency (Hek293T)

OC/C=C/c1ccc(O[C@@H]2O[C@H](CO)[C@@H](O)[C@H](O)[C@H]2O)cc1
inactive: Potency (C33A) | Potency (CAOV3) | Potency (CASKI) | Potency (Es-2) | Potency (HeLa) | Potency (Hek293T)

OCCc1ccc(O[C@@H]2O[C@H](CO)[C@@H](O)[C@H](O)[C@H]2O)cc1
inactive: Potency (C33A) | Potency (CAOV3) | Potency (CASKI) | Potency (Es-2) | Potency (HeLa) | Potency (Hek293T)

CC(C)(C)NS(=O)(=O)c1cncc(-c2cc(F)c3nc(N)nn3c2)c1
inactive: Potency (C33A) | Potency (CAOV3) | Potency (CASKI) | Potency (Es-2) | Potency (HeLa) | Potency (Hek293T)

CC12CCC(C(OC3OC(COC4OCC(O)(CO)C4O)C(O)C(O)C3O)C1)C(C)(C)O2 (configuration not stated)
inactive: Potency (C33A) | Potency (CAOV3) | Potency (CASKI) | Potency (Es-2) | Potency (HeLa) | Potency (Hek293T)

Oc1ccc2nc(CN3CCC(Cc4ccccc4F)CC3)[nH]c2c1
inactive: Potency (C33A) | Potency (CAOV3) | Potency (CASKI) | Potency (Es-2) | Potency (HeLa) | Potency (Hek293T)

Fc1ccc2nc(CCC#Cc3ccccn3)cn2c1
inactive: Potency (C33A) | Potency (CAOV3) | Potency (CASKI) | Potency (Es-2) | Potency (HeLa) | Potency (Hek293T)

C=CC(C)(O)CC/C=C(\C)C(=O)OC1C(O)C(CO)OC(OC(=O)C23CCC(C)(C)CC2C2=CCC4C5(C)CCC(OC6OC(COC7OCC(OC(C)=O)C(O)C7OC7OC(COC(C)=O)C(O)C(O)C7O)C(O)C(O)C6O)C(C)(C)C5CCC4(C)C2(C)C(O)C3O)C1OC1OCC(OC2OCC(O)C(OC3OCC(O)C(O)C3O)C2O)C(O)C1O (configuration not stated)
inactive: activity change, negative = cytotoxicity (C33A) 7.05% [at 6.55 µM] | activity change, negative = cytotoxicity (CAOV3) -2.2% [at 6.55 µM] | activity change, negative = cytotoxicity (CASKI) -3.55% [at 6.55 µM] | activity change, negative = cytotoxicity (Es-2) 1.1% [at 6.55 µM] | activity change, negative = cytotoxicity (HeLa) 16.6% [at 6.55 µM] | activity change, negative = cytotoxicity (Hek293T) 1.48% [at 6.55 µM]

COC1C(=O)CCC2(CO2)C1(O)C1(C)OC1CC=C(C)C (configuration not stated)
inactive: Potency (C33A) | Potency (CAOV3) | Potency (CASKI) | Potency (Es-2) | Potency (HeLa) | Potency (Hek293T)

COc1c/c(=C2\C=c3ccccc3=N2)[nH]/c1=C\c1[nH]c(C)cc1C
active: Potency (C33A) 1.41 µM | Potency (CAOV3) 10 µM | Potency (CASKI) 12.6 µM | Potency (Es-2) 2.51 µM | Potency (HeLa) 10 µM | Potency (Hek293T) 6.31 µM

CC[C@H]1OC(=O)[C@](C)(F)C(=O)[C@H](C)[C@@H](O[C@@H]2O[C@H](C)C[C@H](N(C)C)[C@H]2O)[C@](C)(OC)C[C@@H](C)C(=O)[C@@H](C)[C@H]2N(CCCCn3cc(-c4cccc(N)c4)nn3)C(=O)O[C@]12C
inactive: Potency (C33A) | Potency (CAOV3) | Potency (CASKI) | Potency (Es-2) | Potency (HeLa) | Potency (Hek293T)

C/C=C1\[C@H](OC2OC(COC3OC(CO)C(O)C(O)C3O)C(O)C(O)C2O)OC=C(C(=O)OC)[C@H]1CC(=O)OCCc1ccc(O)cc1 (some centres not stated)
inactive: Potency (C33A) | Potency (CAOV3) | Potency (CASKI) | Potency (Es-2) | Potency (HeLa) | Potency (Hek293T)

C=C1CC[C@@H]2[C@](C)(CO[C@@H]3O[C@H](CO)[C@@H](O)[C@H](O)[C@H]3O)[C@H](O)CC[C@@]2(C)[C@@H]1C/C=C1/C(=O)OC[C@H]1O
inactive: Potency (C33A) | Potency (CAOV3) | Potency (CASKI) | Potency (Es-2) | Potency (HeLa) | Potency (Hek293T)

CC1(C)CC[C@]2(C(=O)O)[C@H](O)C[C@]3(C)C(=CCC4[C@@]5(C)CC[C@H](O[C@@H]6O[C@H](CO[C@@H]7OC[C@H](O)[C@H](O)[C@H]7O[C@@H]7OC[C@@H](O)[C@H](O)[C@H]7O)[C@@H](O)[C@H](O)[C@H]6O[C@@H]6O[C@H](CO)[C@@H](O)[C@H](O)[C@H]6O)C(C)(C)C5CC[C@]43C)[C@@H]2C1 (some centres not stated)
inactive: activity change, negative = cytotoxicity (C33A) -1.17% [at 11.6 µM] | activity change, negative = cytotoxicity (CAOV3) -15.5% [at 11.6 µM] | activity change, negative = cytotoxicity (CASKI) 15.8% [at 11.6 µM] | activity change, negative = cytotoxicity (Es-2) -1.47% [at 11.6 µM] | activity change, negative = cytotoxicity (HeLa) 4.13% [at 11.6 µM] | activity change, negative = cytotoxicity (Hek293T) 5.35% [at 11.6 µM]

O=C(CCc1ccccc1)N1CCC(O)(Cn2cnc3cc(Cl)ccc3c2=O)CC1
inactive: Potency (C33A) | Potency (CAOV3) | Potency (CASKI) | Potency (Es-2) | Potency (HeLa) | Potency (Hek293T)

COC(=O)[C@@]1(c2ccc(C)cc2)C[C@H]1CN1CCC(O)(c2ccccc2)CC1
inactive: Potency (C33A) | Potency (CAOV3) | Potency (CASKI) | Potency (Es-2) | Potency (HeLa) | Potency (Hek293T)
